Read-outs that look alike come from different tables or passages of the source.
Key:
Parameters in all cases: species or system human, MV4-11 + K-562 + COLO205 + SK-N-BE2 + OVCAR-8
[1] = tested on: CDK16; conditions: read-out: apparent Kd, n = 1
[2] = tested on: CDK17; conditions: read-out: apparent Kd, n = 1
[3] = tested on: CLK1; conditions: read-out: apparent Kd; compound concentrations: 100 nM and 1000 nM (sheet 'Samples'), CATDS: 0.14144162064954499; n = 1
[4] = tested on: CLK4; conditions: read-out: apparent Kd, n = 1
[5] = tested on: DYRK1A; conditions: read-out: apparent Kd; compound concentrations: 100 nM and 1000 nM (sheet 'Samples'), CATDS: 6.0885213450921502E-2; n = 1
[6] = tested on: GSK3A; conditions: read-out: apparent Kd, n = 1
[7] = tested on: GSK3B; conditions: read-out: apparent Kd, compound concentrations: 100 nM and 1000 nM (sheet 'Samples'), n = 1
[8] = tested on: ICK; conditions: read-out: apparent Kd, n = 1
[9] = tested on: PRKCA; conditions: read-out: apparent Kd; compound concentrations: 100 nM and 1000 nM (sheet 'Samples'), CATDS: 6.1825082982023397E-2; n = 1
[10] = tested on: PRKCB; conditions: read-out: apparent Kd; compound concentrations: 100 nM and 1000 nM (sheet 'Samples'), CATDS: 5.6210904808559101E-2; n = 1
[11] = tested on: PRKCD; conditions: read-out: apparent Kd; compound concentrations: 100 nM and 1000 nM (sheet 'Samples'), CATDS: 6.6135854236704303E-2; n = 1
[12] = tested on: SLK; conditions: read-out: apparent Kd, n = 1
[13] = tested on: T1, DJA1; conditions: read-out: apparent Kd; compound concentrations: 100 nM and 1000 nM (sheet 'Samples'), CATDS: 0.17087221308304101; n = 1
T1 construct: gene DNAJA1

[14] = tested on: NQO2; conditions: read-out: apparent Kd; compound concentrations: 100 nM and 1000 nM (sheet 'Samples'), CATDS: 0.16613061012500299; n = 1
[15] = tested on: PDXK; conditions: read-out: apparent Kd; compound concentrations: 100 nM and 1000 nM (sheet 'Samples'), CATDS: 0.14245217988019501; n = 1
[16] = tested on: CDK2; conditions: read-out: apparent Kd; compound concentrations:100 nM and 1000 nM (sheet 'Samples'); n = 1
[17] = tested on: CDKL5; conditions: read-out: apparent Kd; compound concentrations:100 nM and 1000 nM (sheet 'Samples'); n = 1
[18] = tested on: CSNK2A1;CSNK2A3; conditions: read-out: apparent Kd; compound concentrations:100 nM and 1000 nM (sheet 'Samples'); n = 1
[19] = tested on: CSNK2A2; conditions: read-out: apparent Kd; compound concentrations:100 nM and 1000 nM (sheet 'Samples'); n = 1
[20] = tested on: TGFBR2; conditions: read-out: apparent Kd; compound concentrations:100 nM and 1000 nM (sheet 'Samples'); n = 1
[21] = tested on: CDC42; conditions: read-out: apparent Kd; compound concentrations:100 nM and 1000 nM (sheet 'Samples'); n = 1
[22] = tested on: FLT3; conditions: read-out: apparent Kd; compound concentrations:100 nM and 1000 nM (sheet 'Samples'); n = 1
[23] = tested on: LIMK2; conditions: read-out: apparent Kd; compound concentrations:100 nM and 1000 nM (sheet 'Samples'); n = 1
[24] = tested on: CDK10; conditions: read-out: apparent Kd; compound concentrations:100 nM and 1000 nM (sheet 'Samples'); n = 1
[25] = tested on: CDK1; conditions: read-out: apparent Kd; compound concentrations:100 nM and 1000 nM (sheet 'Samples'); n = 1
[26] = tested on: CDK4; conditions: read-out: apparent Kd; compound concentrations:100 nM and 1000 nM (sheet 'Samples'); n = 1
[27] = tested on: CDK5; conditions: read-out: apparent Kd; compound concentrations:100 nM and 1000 nM (sheet 'Samples'); n = 1
[28] = tested on: CDK6; conditions: read-out: apparent Kd; compound concentrations:100 nM and 1000 nM (sheet 'Samples'); n = 1
[29] = tested on: CDK7; conditions: read-out: apparent Kd; compound concentrations:100 nM and 1000 nM (sheet 'Samples'); n = 1
[30] = tested on: CDK9; conditions: read-out: apparent Kd; compound concentrations:100 nM and 1000 nM (sheet 'Samples'); n = 1
[31] = compound concentrations:100 nM and 1000 nM (sheet 'Samples')

With `Cl.Cn1cc(C2=C(c3cccc(NCC(O)CO)c3)C(=O)NC2=O)c2cc(Cl)ccc21` (centres unmarked) [RO3303724-001] as the compound, how does the potency estimated from few doses ([1]; compound concentrations: 100 nM and 1000 nM (sheet 'Samples'), CATDS: 8.3420011221061796E-2) read?
Its potency estimated from few doses is 0.435 µM.

What about the potency estimated from few doses ([2]; compound concentrations: 100 nM and 1000 nM (sheet 'Samples'), CATDS: 6.9472696820348595E-2) of the same compound?
Its potency estimated from few doses is 0.789 µM.

What about the potency estimated from few doses [3] of the same compound?
Its potency estimated from few doses is 0.0894 µM.

What about the potency estimated from few doses ([4]; compound concentrations: 100 nM and 1000 nM (sheet 'Samples'), CATDS: 0.121885472090614) of the same compound?
The potency estimated from few doses was 0.14 µM.

And the potency estimated from few doses [5]?
Its potency estimated from few doses is 1.29 µM.

And the potency estimated from few doses ([6]; compound concentrations: 100 nM and 1000 nM (sheet 'Samples'), CATDS: 0.52335848110550598)?
Its potency estimated from few doses is 0.00159 µM.

What about the potency estimated from few doses ([7]; CATDS: 0.436012050591219) of the same compound?
The potency estimated from few doses was 0.00226 µM.

And the potency estimated from few doses ([8]; compound concentrations: 100 nM and 1000 nM (sheet 'Samples'), CATDS: 7.1463639855973302E-2)?
The potency estimated from few doses was 0.716 µM.

And the potency estimated from few doses [9]?
Its potency estimated from few doses is 1.21 µM.

And the potency estimated from few doses [10]?
The potency estimated from few doses was 1.83 µM.

And the potency estimated from few doses [11]?
The potency estimated from few doses was 0.939 µM.

What about the potency estimated from few doses ([12]; compound concentrations: 100 nM and 1000 nM (sheet 'Samples'), CATDS: 5.3656939950023998E-2) of the same compound?
The potency estimated from few doses was 2.31 µM.

What does the source list for `Cn1cc(C2=C(c3cccc(Br)c3)C(=O)NC2=O)c2ccccc21` [RO0317625-000]?
potency estimated from few doses ([1]; compound concentrations: 100 nM and 1000 nM (sheet 'Samples'), CATDS: 0.11881037811930099): 2.31 µM; potency estimated from few doses [13]: 0.881 µM; potency estimated from few doses ([6]; compound concentrations: 100 nM and 1000 nM (sheet 'Samples'), CATDS: 0.21400406250920001): 0.574 µM; potency estimated from few doses ([7]; CATDS: 0.248828524546996): 0.447 µM; potency estimated from few doses [14]: 0.935 µM; potency estimated from few doses [15]: 1.34 µM

How did the potency estimated from few doses [1, 31] turn out when `CC(C)COC(=O)c1ccc2c(c1)/C(=C/Nc1ccc(S(N)(=O)=O)cc1)C(=O)N2` [GW416981X] was run?
Its potency estimated from few doses is 0.964 µM.

What about the potency estimated from few doses [16] of the same compound?
Its potency estimated from few doses is 0.587 µM.

What about the potency estimated from few doses [17] of the same compound?
The potency estimated from few doses was 1.29 µM.

What about the potency estimated from few doses [4, 31] of the same compound?
The potency estimated from few doses was 1.48 µM.

And the potency estimated from few doses [18]?
The potency estimated from few doses was 0.477 µM.

And the potency estimated from few doses [19]?
Its potency estimated from few doses is 0.246 µM.

And the potency estimated from few doses [20]?
The potency estimated from few doses was 1.86 µM.

`CC(=O)Nc1n[nH]c2ncc(-c3ccccc3)cc12` [SB-548492] was tested. Which potency estimated from few doses [21] did it give?
The potency estimated from few doses was 1.85 µM.

What about the potency estimated from few doses [22] of the same compound?
Its potency estimated from few doses is 1.04 µM.

What about the potency estimated from few doses [6, 31] of the same compound?
Its potency estimated from few doses is 0.748 µM.

What about the potency estimated from few doses [23] of the same compound?
Its potency estimated from few doses is 1.15 µM.

Which results are given for `COc1ccc(F)cc1C(=O)c1cnc(NC2CCN(S(C)(=O)=O)CC2)nc1N` [RO4517872-000]?
potency estimated from few doses [24]: 0.915 µM; potency estimated from few doses [1, 31]: 0.0741 µM; potency estimated from few doses [2, 31]: 0.0751 µM; potency estimated from few doses [25]: 0.402 µM; potency estimated from few doses [16]: 0.0627 µM; potency estimated from few doses [26]: 1.2 µM; potency estimated from few doses [27]: 0.221 µM; potency estimated from few doses [28]: 1.68 µM; potency estimated from few doses [29]: 1.46 µM; potency estimated from few doses [30]: 0.246 µM; potency estimated from few doses [8, 31]: 0.347 µM; potency estimated from few doses [12, 31]: 1.28 µM
